Data from PubChem BioAssay (NCI).
“And” between values parts separate entries of the source, which are not always exact repeats. Equal entries are not always repeated. About 83,000 compounds went through this panel and 20% of them were active in at least one assay; those are over-represented in the sample as a whole.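 Compound tested at a single concentration for 48 hours in 96-well plates; a percent growth value below 10 was scored as active.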 Values without a mark were called inactive. The source made the active and inactive calls.

Assays:
Experiment in all cases: NCI-60 one-dose screen, 48 h (100 = growth as untreated, 0 = no growth, -100 = all killed)
Settings in all cases: 10 µM
DU-145 prostate = system: DU-145 prostate
K-562 leukemia = system: K-562 leukemia
MALME-3M melanoma = system: MALME-3M melanoma
MDA-MB-231 breast = system: MDA-MB-231 breast
RXF 393 renal = system: RXF 393 renal
SF-268 CNS = system: SF-268 CNS
SF-295 CNS = system: SF-295 CNS
SF-539 CNS = system: SF-539 CNS
UACC-257 melanoma = system: UACC-257 melanoma
M14 melanoma = system: M14 melanoma

Row | SMILES | growth (DU-145 prostate) | growth (K-562 leukemia) | growth (MALME-3M melanoma) | growth (MDA-MB-231 breast) | growth (RXF 393 renal) | growth (SF-268 CNS) | growth (SF-295 CNS) | growth (SF-539 CNS) | growth (UACC-257 melanoma) | growth (M14 melanoma)
1 | C=C1C(=O)O[C@@H]2C[C@@H](C)[C@@H]3C=CC(=O)[C@@]3(C)[C@@H](O)[C@H]12 | -100% (active) | -56.9% (active) | -76.6% (active) | -63.2% (active) | 1.51% (active) | -45% (active) | -35.8% (active) | -73.3% (active) | 1.25% (active) | -64.8% (active)
2 | O=[N+]([O-])c1ccc(N(CCO)CCO)c2c1no[n+]2[O-] | -44.5% (active) | -55.9% (active) | -38.2% (active) | -12% (active) | -21.4% (active) | -17.6% (active) | -23.2% (active) | -59.8% (active) | 12.1% | -32.4% (active)
3 | O=C(CBr)Nc1ccccc1 | 102% | 39.4% | 54.7% | 95.3% | 107% | 90.1% | 103% | 106% | 99.5% | 84.4%
4 | ClCc1ccc2ccccc2n1 | 102% | 72.3% | 97.6% | 102% | 95.5% | 80.5% | 87.3% | 106% | 104% | 84.7%
5 | CC[C@@H](C)[C@@H]1NC(=O)C(NC(=O)C(CC(C)C)N(C)C(=O)C2CCCN2C(=O)C(C)O)C(C)OC(=O)C(Cc2ccc(OC)cc2)N(C)C(=O)C2CCCN2C(=O)C(CC(C)C)NC(=O)C(C)C(=O)C(C(C)C)OC(=O)C[C@H]1O (some centres undefined) | -40.7% (active) | -27% (active) | -87.2% (active) | -55.6% (active) | -66.2% (active) | -49.4% (active) | -31% (active) | -70.1% (active) | -50.8% (active) | -80.1% (active)
6 | CC/C(=C/c1ccc(OC)cc1)[N+](=O)[O-] | 31.5% | 5.85% (active) | -36.1% (active) | -18.5% (active) | -79.7% (active) | 38% | 98.1% | -19.6% (active) | 4.44% (active) | 19.9%
7 | CS(=N)(=O)CCC(N)C(=O)O (centres undefined) | 122% | 97.2% | 103% | 109% |  | 119% | 97.1% | 109% | 105% | 108%
8 | NC(=O)c1cc([N+](=O)[O-])c(Cl)c([N+](=O)[O-])c1 | 65.5% |  | 71.3% | 92.2% | 93.8% | 101% | 115% | 98.1% | 105% | 78.6%
9 | CN(C)CC1(N)C(=O)NC(=O)NC1=O |  | 99.3% | 108% | 98.7% | 101% | 103% | 98.8% | 99% | 87.4% | 102%
10 | O=[N+]([O-])c1cc[n+]([O-])c2ccccc12 |  | 0.325% (active) | -69% (active) | -45.1% (active) | -87.1% (active) | 3.65% (active) | -17.7% (active) | -35% (active) | -47.1% (active) | -92.9% (active)
11 | C[CH2][Hg][S]c1ccccc1C(=O)O | -28.6% (active) | -4.39% (active) | -96.4% (active) | -5.17% (active) | -96.8% (active) | -18.6% (active) | 97.2% |  | -98.5% (active) | -67.1% (active)
12 | CCOP(=O)(OCC)C(O)c1ccccc1Cl (centres undefined) | 97.7% | 97.7% | 86.8% | 118% |  | 100% | 112% | 91.1% | 106% | 103%
13 | COC1CC2C=C(C)/C=C/C=C/C(=O)NC(c3ccccc3)C/C=C/CCC(O)CC(=O)C2=C1O (centres undefined) | -85.6% (active) | -52.2% (active) | -84.5% (active) | -74.8% (active) | -90.6% (active) | -78.3% (active) | -89.3% (active) | -99.4% (active) |  | -95.7% (active)
14 | NC(Cc1ccccc1)c1ccccc1 (centres undefined) | 117% and 120% | 108% and 94.4% | 106% and 109% | 102% and 95% | 105% and 109% | 106% and 103% | 102% and 104% | 103% and 97.2% | 106% and 95.4% | 95.1% and 94%
15 | CCOP(=O)(OCC)/C(C#N)=C/c1ccc(Br)cc1 | 107% |  | 107% | 106% |  | 95.2% | 106% | 95.9% | 93.7% | 98.4%
16 | CC(=O)[O][Hg][c]1c(C)c(C)cc(C)c1C | -61% (active) | -10.1% (active) |  | -51.5% (active) | -45.5% (active) | -74.4% (active) | 13.6% | 41.9% | -64.1% (active) | -87% (active)
17 | COC12c3c(C)cc(O)c4c(=O)occ(c34)C(=O)C1C13COC(=O)c4c(O)cc(C)c(c41)C(=O)C2C3OC(C)=O (centres undefined) | 113% | 97.8% | 92.7% | 100% | 115% | 100% |  | 95.9% | 106% | 
18 | Oc1c(Cl)cc(Cl)c2ccccc12.[Cu+2] | 106% | 69% | 96.3% | 81.4% | 103% | 109% |  | 108% | 113% | 97.9%
19 | Cn1c(O)c(N=O)c(=O)n(C)c1=O | 98.1% and 106% | 94.1% and 95.2% | 99.1% and 107% | 107% and 101% | 107% and 115% | 92.8% and 97.5% | 102% and 93.7% | 102% and 90.7% | 99.3% and 95.7% | 111% and 102%
20 | NC(=O)c1cc([N+](=O)[O-])c(Cl)c([N+](=O)[O-])c1Cl |  | 8.14% (active) | -51.5% (active) | 1.49% (active) | -89.6% (active) |  | 95.5% | 5% (active) | -29.2% (active) | -21.9% (active)
21 | C[C@@H]1C[C@@H]([C@H](O)CC2CC(=O)NC(=O)C2)C(=O)[C@@H](C)C1 | 4.37% (active) |  | 1.97% (active) | 0.445% (active) |  | 5.71% (active) | 2.62% (active) | -5.66% (active) | -4.83% (active) | -9.1% (active)
22 | Cc1cc(C)c(C[N+](C)(C)C)c(C)c1C | 5.6% (active) | 7.21% (active) |  | -12.6% (active) |  | 2.43% (active) | 2.12% (active) | -7.58% (active) | 16.9% | 10.5%
23 | COc1cc(/C=C\[N+](=O)[O-])ccc1O | 27.4% and 61.2% | 26.5% and 48.1% | 50.4% and 96.4% | 91.6% and 83.6% | 23.2% and 56% | 75.5% and 87.6% | 110% and 104% | 70.5% and 83.2% | 61.2% and 90.5% | 71.3% and 52.1%
24 | COc1cc2c(c(OC)c1OC)-c1ccc(O)c(=O)cc1[C@@H](NC(C)=O)CC2 | 61.5% | 46.8% | 79.8% | 72.2% | 59.7% | 47.5% |  | 51.5% | 75.7% | 52.7%
25 | [Cl][Hg][c]1ccc2ccccc2c1 | -22.1% (active) | -13.1% (active) |  | -69.6% (active) | -97% (active) | -70.4% (active) | 17.3% | -13.7% (active) | -86.7% (active) | -99.1% (active)
